An excerpt weighted towards active compounds, which were near 13% of everything screened.
Pf growth 96h = P. falciparum growth inhibition at 96 hour, primary screen for plastid delayed-death inhibitors | AID 504834 | 320,000 compounds, 6.9% hits | Potency, µM (top dose mostly 28.7 µM), inactives show at the top dose activity change, negative = inhibition, hits mostly inhibitors | P. falciparum luciferase reporter growth, 96 h; note: potency is the fitted concentration of half-maximal effect
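P. falciparum expressing integrated firefly luciferase grown in erythrocytes (2% hematocrit, 0.05% parasitemia final) with compounds for 96 hours at 37 C, 5% CO2. Growth inhibition read as loss of luminescence after adding luciferase detection reagent.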
Pf growth 48h = P. falciparum growth inhibition at 48 hours (one generation); P. falciparum luciferase growth in erythrocytes, 48 h; Potency, µM (top dose mostly 28.7 µM), for the others: top-dose activity change, negative = inhibition, actives largely listed as inhibitors; 310,000 compounds, 5.9% hits; note: potency is the fitted concentration of half-maximal effect
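Firefly luciferase activity from engineered P. falciparum reports growth; inhibitors lower the luminescent signal. Cultures contained 2% hematocrit erythrocytes at 0.1% final parasitemia.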
HCV inh = inhibitors of hepatitis C virus infection; Huh7.5.1 HCVcc-Cre infection, luciferase reporter, 44 h; 340,000 compounds, 3.4% hits; Potency, µM (doses to about 41.8 µM), without a hit: top-dose activity change, negative = inhibition, usual class: inhibitors; AID 651820; note: potency is the fitted concentration of half-maximal effect
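Whole-lifecycle infectious HCVcc-Cre system; cells 1,000/well, compound then virus (~0.5 moi) added 4 h after plating, 44 h culture. Luciferase read 15 sec following 15 min substrate incubation, room temp.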
HCMV antiviral = inhibitors of human cytomegalovirus | HFF cells, HCMV-luciferase reporter, 72 h; active compounds read low | activity change, negative = inhibition, % at 57.5 µM | 410,000 compounds, 4.5% hits | AID 1259415; in the data active = activity change below about -60%; inconclusive = no clear call, values can overlap the other calls; inactive = above about -39%
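Steps: HFFs plated, 16 h 37C; compounds added; HCMV-luciferase added to MOI 1 PFU/cell; 72 h 37C; OneGlo reagent, 5 min room temperature; luminescence read, normalized to controls.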
Numbers without * were called inactive; ? = inconclusive; . = not tested or not shown; + = active, no number. Unless noted, calls come from the whole dose curve; as a rule, active = well fitted inhibition curve with a large enough effect; inconclusive = small, poorly fitted or top-dose-only effect, or another doubt; inactive = no such curve, though single readings can be large or run the other way. % is set by controls: 0 for no effect and ±100 for the full control effect.

SMILES	Pf growth 96h	Pf growth 48h	HCV inh	HCMV antiviral
CCN(CC)c1nc(-c2ccccc2)ncc1S(=O)(=O)c1ccc(C)cc1	-26.0%	-15.3%	7.08µM*	5.9
Cc1cc(N2CCCC2=O)ccc1S(=O)(=O)Nc1c(C)nn(C)c1C	10.8%	19.2%	?	?
CCN(c1ncnc2c1cnn2-c1cc(Cl)ccc1C)C1CCCCC1	.	.	.	6.9
Cc1cccc(C(=O)Nc2cccc(C(=O)OCc3cc(=O)n4ccsc4n3)c2)c1	.	.	.	25.5
Cc1cccc(NC(=O)CN2C(=O)c3cccnc3Oc3ccc(Cl)cc32)c1C	.	.	.	0.0
Cc1cc(NNC(=O)c2cccc(C(F)(F)F)c2)nc2c1c(C)nn2C	-9.9%	21.6%	4.47µM*	?
COc1ccc(S(=O)(=O)NCc2cccnc2)cc1C(=O)Nc1ccccc1	10.4µM*	-14.0%	5.0%	-2.2
C[C@@H]1CCCCO[C@H](CN(C)C(=O)Nc2ccc3c(c2)OCO3)[C@H](C)CN([C@@H](C)CO)C(=O)c2cc(NS(=O)(=O)c3ccc(Cl)cc3)ccc2O1	.	.	.	-21.5
CCCCOCc1cc(CN2CCN(c3cccc(Cl)c3)CC2)c(O)c2ncccc12	.	.	.	-100.1*
COc1ccc(C(CNC(=O)c2cccc([N+](=O)[O-])c2)N2CCOCC2)cc1 (stereo unspecified)	.	.	.	83.6
Cc1ccc(C(c2nnnn2CC2CCCO2)N2CCN(C)CC2)cc1 (stereo unspecified)	1.6%	19.4%	5.8%	-22.4
O=C(c1ccc(Cl)cc1Cl)N1CCOCC1	.	.	-6.4%	23.6
CCOC(=O)c1c(C)c(C)n(Cc2cccc(OC)c2OC)c1C	8.28µM*	11.7µM*	?	-85.0*
O=C(NCCn1cc(SCc2ccc(Cl)cc2)c2ccccc21)c1cccs1	.	.	.	-21.9
COC(=O)/C=C/[C@@H]1CCCN1c1ccc(OC)cc1	.	.	.	4.8
COc1ccc(C2c3c(n(C)c4ccccc34)C(=O)N2CC(=O)Nc2cccc(Cl)c2)cc1 (stereo unspecified)	.	.	.	0.0
CCc1cc(-c2[nH]ncc2-c2ccc(OC)cc2)c(O)cc1O	?	?	3.98µM*	-98.5*
COc1ccc(/C=N/NC(=S)Nc2ccccc2)cc1COc1ccc(F)cc1	?	10.4µM*	6.3%	3.1
COc1cc(C2c3cc4c(cc3C(O[C@@H]3OC5COC(c6cccs6)OC5C(O)C3O)C3COC(=O)C23)OCO4)cc(OC)c1O (stereo partly specified)	0.477µM*	0.536µM*	.	.
CCOc1ccc(C(=O)N(CC(=O)Nc2cccc(C)c2C)CC2CCCO2)cc1OC (stereo unspecified)	-19.6%	-12.7%	6.7%	+
CN(C)S(=O)(=O)c1ccc2c(c1)C(=NO)c1cc(S(=O)(=O)N(C)C)ccc1-2	2.62µM*	-22.2%	-20.6%	-64.4*
COc1ccc(-c2cn3cccnc3n2)cc1NC(=O)Nc1cc(C)ccc1C	11.7µM*	?	.	-69.4*
CN1CCN(c2ccc(NC(=O)c3ccc(-c4ccc(Cl)cc4)o3)cc2)CC1	?	2.94µM*	?	17.9
COc1ccc(S[C@]2(C(=O)N(C)C)CC(=O)N(c3ccc4ccccc4c3)[C@@H]2c2ccc(OC)cc2)cc1	.	.	.	19.4
Cc1ccc(NC(=O)c2cnccn2)c(OC(F)F)c1	?	?	12.6µM*	-14.0
SMILES	Pf growth 96h	Pf growth 48h	HCV inh	HCMV antiviral
CC1=NN(C(=O)CSCc2ccccc2)C(O)(c2ccc(Cl)cc2)C1 (stereo unspecified)	11.7µM*	-27.8%	3.2%	36.2
OC(CC(O)c1ccccc1)c1ccccc1 (stereo unspecified)	.	.	6.7%	-2.4
Cn1c(=O)c(/C=C/c2ccccc2)nc2ccccc21	-44.2%	106.4%	6.4%	229.8
CCCCCCN=C1CC(C)(C)CC(=O)/C1=C(/O)CCC	6.57µM*	?	?	-27.0
CCCCn1c(SCC(=O)c2ccccc2)nc2c(sc3ccccc32)c1=O	.	.	.	-3.0
O=c1c2c3c(sc2ncn1Cc1ccc(F)cc1)CCC3	?	.	?	-17.2
CCCCN1CC(COCc2ccccc2)Oc2cccc(Sc3ccc(OC)c(OC)c3)c2S1(=O)=O (stereo unspecified)	.	.	.	5.5
CC(C)N(C(=O)c1ccc2nc(-c3ccccc3)c(-c3ccccc3)nc2c1)C(C)C	?	?	?	1.9
CCCCCn1c(SCc2ccncc2)nc2cc(C(=O)NCc3ccco3)ccc2c1=O	.	?	14.1µM*	-38.4
COc1cccc(N/C(SCc2ccccc2Cl)=C(/C#N)C(=O)NCc2cccs2)c1	?	10.4µM*	-3.7%	-39.2
CC1(C(=O)Nc2ccc(Cl)c(C(F)(F)F)c2)Cc2c(-c3ccc(C(N)=O)cc3)ccnc2O1 (stereo unspecified)	.	.	.	-61.7*
COc1ccc(NC(=O)C(c2ccncc2)n2c(=O)c(-c3ccccc3)nc3ccccc32)cc1 (stereo unspecified)	.	.	.	35.5
COc1cc(-c2n[nH]c3ccnc(-c4ccccc4)c23)cc(OC)c1OC	.	.	.	-8.3
CCOC(=O)c1cnc2ccc(OCC)cc2c1N1CCN(c2ccccc2)CC1	.	?	?	-25.3
CC(=O)c1ccc(OCC(=O)N2CCN(S(=O)(=O)c3ccc(C)cc3C)CC2)cc1	9.28µM*	?	?	-37.2
CC(C)(Oc1ccc(Cl)cc1)C(=O)Nc1nnc2n1CCS2	.	.	.	-15.4
Cc1ccc2nc(Cl)c3cc(C(=O)N4CCCC(C)C4)sc3c2c1 (stereo unspecified)	.	.	.	-3.1
CC(Oc1ccc(Cl)cc1Cl)c1ccnc2nc(N3CCOCC3)nn12 (stereo unspecified)	-18.4%	-27.8%	-22.7%	-77.4*
Cc1ccc(-n2nc(CO)c(C(=O)NCCCCc3ccccc3)n2)cc1	.	.	.	52.3
CC(Sc1nc2cc([N+](=O)[O-])ccc2n1-c1ccc(F)cc1)C(=O)NCc1ccc2c(c1)OCO2 (stereo unspecified)	1.65µM*	?	?	-21.6
COc1cc(O)cc2c1C(=O)OC(C)CCCC(=O)CCC/C=C\2 (stereo unspecified)	2.8%	23.4%	0.4%	-20.1
COc1ccc(S(=O)(=O)N2CC3CCCN3c3ccc(C(F)(F)F)cc32)cc1 (stereo unspecified)	13.1µM*	?	?	-29.8
CCCNc1nc(N2CCCC2)nc(N2CCCC2)n1	?	?	11.2µM*	80.6
O=C(N/N=C/C(Br)=C\c1ccccc1)c1ccc2nc[nH]c2c1	?	22.6%	?	-75.9*
CCCCOC(=O)c1ccc(NC(=O)/C(C#N)=C/c2ccc(C)o2)cc1	.	.	.	-0.9
Cc1cc(NC(=O)c2oc3c(c2C)-c2[nH]ncc2CC3)ccc1Br	.	.	.	352.8
Cc1ccccc1NC(=S)c1nc2ccccc2[nH]1	-21.1%	3.29µM*	?	15.5
CCN(C(=O)CCn1cnc2onc(-c3ccc(F)cc3)c2c1=O)c1ccc(OC)cc1	.	.	.	3.1
CN(C)c1ccnc(Nc2ccc(O)cc2)c1C#N	10.4µM*	?	12.7%	-0.2
CCC(=O)NC(NC(=S)Nc1cccc2cccnc12)C(Cl)(Cl)Cl (stereo unspecified)	19.8%	-0.1%	?	45.0

Source: PubChem
